# Screening results: PubChem BioAssay, National Center for Advancing Translational Sciences (NCATS)
# IMPase Li cell – membrane-permeable IMPase blocker, potentiated with lithium. CHO-M1 cells, IP1 TR-FRET (IP-One), carbachol + lithium. Potency, µM (top dose mostly 59.4 µM), without a hit: at the top dose activity, negative = IMPase inhibition, most hits filed as inhibitors. actives 0.35% (n = 210,000). AID 1457;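 further: IP1 builds up when IMPase is blocked and the TR-FRET signal falls; potency means the concentration at half of the fitted maximal effect; plate controls were basal vehicle for no effect and high inhibitor control for full effect; nearly all actives have a fitted effect of over 50% in size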
#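 Test compounds were applied to CHO-M1 cells previously cultured for 16–30 h at 2000 per well. A small lithium amount accompanied them; after 30 min at 37C, IP1 was quantified by TR-FRET.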
# ALDH1A1 inh – inhibitors of human aldehyde dehydrogenase 1A1. P00352. Purified ALDH1A1, NADH fluorescence, propionaldehyde substrate. Potency, µM (highest dose often 75.3 µM), inactives show at the top dose activity, negative = inhibition, usual class: inhibitors. actives 7.3% (n = 220,000); active means well fitted inhibition curve with a large enough effect, not every such curve was filed as active; inconclusive means small, poorly fitted or top-dose-only effect, or another doubt; inactive means no such curve, though single readings can be large or run the other way;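 further: potency means the concentration at half of the fitted maximal effect; plate controls were no enzyme wells and a reference inhibitor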
# PNC assembly inh – blocks assembly of the perinucleolar compartment. PC3M PTB-GFP, PNC prevalence imaging, 16 h; hits give low values. activity change (PNC), negative = inhibition, % at 10 µM. actives 3.1% (n = 140,000). AID 2417;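 active means readout at or below -70, meaning at least 70% loss of cells showing the perinucleolar compartment, a nuclear body marking cancer cells; inconclusive means readout between -30 and a set limit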;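 further: plate controls were DMSO wells for no effect and camptothecin positive control wells for full effect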
#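 PC3M cells stably expressing PTB-GFP, 750–1000 cells/well, treated 16 h at 37 °C with compound (23 nl of library stock), in duplicate. After paraformaldehyde fixation and Hoechst stain, imaged at 20x; PNC prevalence scored by image analysis.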
# IMPase cell inh – cell-permeable inhibitors of inositol monophosphatase (IMPase); 120,000 tested, under 10 active; inhibition (IP1 accumulation), % at 46.1 µM; P97697; AID 901; CHO-M1 cells, IP1 accumulation, HTRF TR-FRET ratio; active means well fitted curve in the direction sought with a large enough effect in the signal ratio, not every such curve was filed as active; inconclusive means small, poorly fitted or top-dose-only effect, or a change in a side signal; inactive means no such curve, though single readings can be large or run the other way; the % refers to the signal ratio;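 further: cells stimulated with carbachol in lithium chloride buffer; plate controls were DMSO basal wells for no effect and reference inhibitor wells for full effect; higher means more IMPase inhibition seen as more IP1 and lower FRET ratio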
# Target sequence (P97697 whole entry, looked up): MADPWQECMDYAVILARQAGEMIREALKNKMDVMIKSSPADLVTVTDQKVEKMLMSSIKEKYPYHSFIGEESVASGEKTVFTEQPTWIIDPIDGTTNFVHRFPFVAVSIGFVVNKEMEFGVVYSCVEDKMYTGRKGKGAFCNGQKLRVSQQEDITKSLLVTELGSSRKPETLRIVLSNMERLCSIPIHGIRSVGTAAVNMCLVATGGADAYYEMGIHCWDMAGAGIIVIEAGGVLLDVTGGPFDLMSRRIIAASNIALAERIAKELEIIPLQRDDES
#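 In this qHTS, compounds (final up to 46 uM) act on CHO-M1 cells that are then activated through the M1 receptor with carbachol, in pH 7.4 buffer containing 50 mM LiCl, for 30 min. IP1 accumulation is quantified by the IP-One immunoassay.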
# HPGD inh – blocks human HPGD enzyme activity | P15428 | purified HPGD, NADH fluorescence kinetic, PGE2 substrate | Potency, µM, for inactives: at the highest dose activity change, negative = inhibition, most hits filed as inhibitors | actives 4.3% (n = 150,000); active means well fitted inhibition curve with a large enough effect, not every such curve was filed as active; inconclusive means small, poorly fitted or top-dose-only effect, or another doubt; inactive means no such curve, though single readings can be large or run the other way; further: potency means the concentration at half of the fitted maximal effect
# Target sequence (P15428 whole entry, looked up): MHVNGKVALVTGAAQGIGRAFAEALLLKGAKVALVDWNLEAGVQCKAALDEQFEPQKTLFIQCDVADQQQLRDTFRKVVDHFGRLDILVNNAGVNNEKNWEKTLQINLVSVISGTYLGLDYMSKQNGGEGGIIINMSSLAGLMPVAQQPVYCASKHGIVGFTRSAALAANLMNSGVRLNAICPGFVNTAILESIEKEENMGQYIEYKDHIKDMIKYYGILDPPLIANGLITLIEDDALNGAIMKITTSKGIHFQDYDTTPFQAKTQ
#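 NADH formation kinetics: reaction with 30 uM PGE2 and 1 mM NAD+ (final), 20 nM enzyme, Tris-HCl pH 8 with Tween 20, after 15 min compound preincubation at room temperature. Fluorescence change, last versus first of five reads.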
# NPSR antag – antagonists of human neuropeptide S receptor cAMP signaling; Potency, µM (series often up to 38.3 µM), for inactives: at the top dose activity change, negative = inhibition, hits mostly inhibitors; actives 1% (n = 220,000); AID 1461; CHO-NPSR cells, cAMP TR-FRET, antagonist mode; Q6W5P4; further: potency means the concentration at half of the fitted maximal effect; nearly all actives have a fitted effect of over 50% in size
# * marks the source's active call; other numbers are inactive results; ? = inconclusive; / = no result shown; [ ] = another dose, or the depositor's remark. An excerpt weighted towards active compounds, which were near 11% of everything screened. Unless noted, the call rests on the fitted dose curve; in most records, active means well fitted curve in the direction sought with a large enough effect; inconclusive means small, poorly fitted or top-dose-only effect, or another doubt; inactive means no such curve, though single readings can be large; an effect the other way counts as inactive or inconclusive. Unless noted, on the % scale 0 is the no-effect control and ±100 the full control effect.
SMILES,IMPase Li cell,ALDH1A1 inh,PNC assembly inh,IMPase cell inh,HPGD inh,NPSR antag
CCN1C(=O)C(CC(=O)NC2CCCCC2)N(CC)C1=O (centres undefined),-5.1%,8.5%,?,2.3,-0.8%,-5.9%[46.1 µM]
O=C(O/N=C(\c1ccccc1)c1ccncc1)c1ccccc1Cl,-8.2%,?,/,/,/,?
O=C(Cc1noc2ccccc12)NNC(=S)Nc1ccccc1,7.0%,?,/,/,/,-8.9%
O=C(NCCO)c1ccc(CSc2nc3ccccc3[nH]2)cc1,-5.5%,0.8%,-25.5,/,25.1µM*,13.5%
Cc1cccc(Oc2ccc(NC(=O)c3ccccc3C(=O)O)cc2)c1,/,/,/,/,/,-1.4%
O=C(NCc1ccncc1)C1CCCN(S(=O)(=O)Cc2ccccc2)C1 (centres undefined),8.7%,?,-13.3,-1.4,5.3%,-3.7%[46.1 µM]
COc1cc(C2C(C#N)=C(N)Oc3cc(N)ccc32)cc(OC)c1OC (centres undefined),0.4%,3.4%,-89.3*,2.7,-17.3%,19.8%
O=C(CSc1nc2ccccc2[nH]1)c1ccc2c(c1)OCO2,6.2%[38.3 µM],28.2µM*,?,0.3,-12.1%,?
CC(C)=NO[C@@H](C)CN1CCCCc2nc(C)c(C)cc21,/,-7.3%[13.5 µM],/,/,/,/
CCn1c2ccccc2c2cc(NC(=O)COC(=O)c3cc(OC)c(OC)cc3OC)ccc21,5.6%,-2.5%,-2.5,-0.4,?,-16.2%[46.1 µM]
COc1cccc(-n2c(CN3CCN(c4cccc(C)c4)C(C)C3)nc3ccc([N+](=O)[O-])cc3c2=O)c1 (centres undefined),-4.6%,?,?,/,-8.4%,-7.6%
Cc1c(Cl)c(C(=O)NC2CCCC2)nn1C,-7.2%,-0.5%,16.8,-3.4,35.5µM*,-10.1%[46.1 µM]
COC(=O)c1ccc(COC(=O)c2ccc(-n3cnnn3)cc2)o1,20.8%[38.3 µM],20µM*,-23.1,7.5,-17.0%,-21.3%[46.1 µM]
CCOC(=O)NC(=O)/C(C#N)=C/c1ccc(N(C)C)cc1,/,12.6µM*,/,/,/,-5.6%
O=C(O)CSc1nnc(COc2cccc3cccnc23)n1-c1cccc(C(F)(F)F)c1,0.7%,2.5%,/,/,/,11.9%
CCOC(=O)c1cnc(-n2nc(C)cc2C)nc1NCCc1ccccc1,15.4%[38.3 µM],?,?,-4.6,-16.4%,12.6µM*
CCOC(=O)CSc1nnc(-c2ccccc2NC(=O)c2ccccc2)o1,11.2µM*,?,?,2.3,-23.0%,-9.3%[46.1 µM]
Cn1c(CNC(=O)c2ccccc2F)nnc1SCc1ccc(Cl)cc1,0.9%,-7.9%,/,/,/,2.3%
CCOC(=O)c1sc2ccccc2c1OC(=O)c1ccccc1,37.6%[38.3 µM],?,-24.6,7.4,-7.8%,-15.9%[46.1 µM]
O=C(CN1CC(=O)Oc2ccccc21)NCc1ccco1,6.4%[38.3 µM],?,-20.0,9.4,-5.0%,-0.4%[46.1 µM]
Cc1cccc(CS(=O)(=O)c2nnc([C@H](Cc3ccccc3)NC(=O)OC(C)(C)C)o2)c1,21.3%[38.3 µM],22.4µM*,-1.0,23.0,14.1µM*,?
COc1ccc(CNC(=O)C(c2ccc(C)o2)N(Cc2cccs2)C(=O)Cc2cccs2)cc1 (centres undefined),14.9%,3.55µM*,-29.4,8.3,-18.3%,?
CCOC(=O)c1cc(C#N)c(N2CCN(C(=O)c3ccccc3)CC2)nc1C(F)(F)F,/,12.6µM*,/,/,/,52.1%
Clc1ccc(-c2nnc3sc(Cc4cccs4)nn23)cc1,9.5%[38.3 µM],22.4µM*,-9.1,-0.1,-10.7%,-10.7%[46.1 µM]
CC1(c2nnc(-c3ccc(Cl)cc3)o2)CC(c2ccncc2)=NO1 (centres undefined),/,/,/,/,/,10.9%
CSc1ccc(C(=S)N2CCN(Cc3ccccc3)CC2)cc1,7.9%[38.3 µM],2.24µM*,-7.9,4.7,?,-15.7%[46.1 µM]
O=c1cc2ncc(-n3cc([N+](=O)[O-])cn3)cn2[nH]1,-3.4%,0.4%,/,/,/,3.2%
C=CCc1c(C)nc(SCc2nc3ccccc3c(=O)[nH]2)[nH]c1=O,22.4%[38.3 µM],14.1µM*,-22.7,11.9,2.82µM*,-12.4%[46.1 µM]
CC(C)Cc1csc(NC(=O)C(C)C)c1C(=O)O,/,/,/,/,/,14.9%
NC(=O)/C=C\C(=O)Nc1cccc(C(F)(F)F)c1,3.5%[38.3 µM],2.82µM*,16.4,-3.7,-25.6%,2.9%[46.1 µM]
